# Data published in PubChem BioAssay AID584 (National Center for Advancing Translational Sciences (NCATS), 2007).
# The campaign covered roughly 71,000 compounds. About 65 (0.09%) were called active. The sample holds actives, similar compounds and a random draw of the others, so the mix is not that of the screen. A number with no mark means an inactive call. Calls follow the shape of the dose curve; as a rule, active = well fitted curve in the direction sought with a large enough effect; inconclusive = small, poorly fitted or top-dose-only effect; inactive = flat fitted curve, though single readings scatter.
# Molecular target: Beta-lactamase (Escherichia coli (strain K12)) (UniProt P00811)
# Assay: Promiscuous and Specific Inhibitors of AmpC Beta-Lactamase (assay with detergent)
# Details: purified AmpC, nitrocefin hydrolysis with detergent; series mostly up to 28.7 µM; activity change, negative = inhibition: at the top concentration
# Protocol: NIH Molecular Libraries Screening Centers Network [MLSCN]
# NIH Chemical Genomics Center [NCGC]
# PI Name: Shoichet, Brian K.
# This aggregation profiling approach exploits the sensitivity of aggregate formation to detergent. Inhibition of b-lactamase is measured in the presence and absence of 0.01% Triton X-100. This particular assay had the prescence of 0.01% Triton X-100. See Pubchem assay "Promiscuous and Specific Inhibitors of AmpC Beta-Lactamase (assay without detergent)" for related screen. Compounds that inhibit only in the absence of detergent are considered likely promiscuous aggregators.
# A screen of 1,030 compounds was performed in Brian Shoichet's lab in 96-well format. AmpC activity was measured by following the absorbance at 480 nm. Nitrocefin is a chromogenic substrate: while nitrocefin is yellow (lmax 390 nm), the product of its hydrolysis is red (lmax 486 nm, 17,000 M-1). AmpC beta lactamase was provided by Brian Shoichet and Brian Feng, UCSF.
# NCGC Assay Protocol Summary:
# 20 mM phosphate buffer, pH 7.0
# Triton X-100: No Detergent screen: 0.0001%, Detergent screen: 0.01%.
# Buffer in columns 3 and 4 as negative control (no enzyme).
# 5.3 nM AmpC in columns 1, 2, 5-48. Titration of UCSF compound 9 control (from 10 mM, then 1:2) pin-transferred to column 2. Column 1 is neutral (100% activity).
# Six uL of reagents were dispensed to 1536-well Greiner black clear bottom plates. Compounds and controls (23 nL) were transferred via Kalypsys PinTool. The plates were incubated for 15 min at room temperature, and then 2 uL of 800 uM solution of nitrocefin was added to start the reaction. The plates were immediately transferred to and read every 20 seconds for 4 min on ViewLux (Perkin-Elmer) High-throughput CCD imager using 480 nm absorbance protocol. During dispense, reagent bottles were kept submerged into 4 deg C water bath.
# Keywords: NIH Roadmap, MLSCN, MLI, MLSMR, qHTS, NCGC, AmpC Beta-Lactamase, Aggregation
# % is scaled to controls: 0 for no effect and ±100 for the full control effect.
# Beta-lactamase (Escherichia coli (strain K12)), sequence (P00811 whole entry, looked up): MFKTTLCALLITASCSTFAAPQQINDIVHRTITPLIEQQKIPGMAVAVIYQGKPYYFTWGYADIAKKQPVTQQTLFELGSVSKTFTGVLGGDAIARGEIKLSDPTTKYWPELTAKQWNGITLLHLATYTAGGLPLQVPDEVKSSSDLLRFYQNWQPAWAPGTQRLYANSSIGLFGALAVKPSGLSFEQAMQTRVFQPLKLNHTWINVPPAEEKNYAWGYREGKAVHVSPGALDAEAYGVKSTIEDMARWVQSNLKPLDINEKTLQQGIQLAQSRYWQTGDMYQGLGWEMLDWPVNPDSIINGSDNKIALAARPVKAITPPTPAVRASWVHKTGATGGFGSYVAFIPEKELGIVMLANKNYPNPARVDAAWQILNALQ
row,Compound,"activity change, negative = inhibition"
1,Cn1c(=O)c(-c2ccccc2)nc2cnc(N3CCNCC3)nc21,-2.9%
2,CCNS(=O)(=O)c1ccc(NC(=O)Nc2cccc(C(F)(F)F)c2)cc1,19.8%
3,O=C(CCn1c(=O)oc2ccccc21)Nc1ccon1,2.22%
4,Cc1cc(Br)ccc1NC(=O)C1CCCO1 (stereo not drawn),-2.73%
5,C=C(C)COc1ccc(-c2n[nH]c(C)c2-c2ccccc2OC)c(O)c1,3.39%
6,O=C(c1cccs1)N1CCCC(c2nc(-c3ccc(F)cc3)no2)C1 (stereo not drawn),-1.33%
7,Cn1cccc1C1(C(F)(F)F)NCCNC1=O (stereo not drawn),-0.082%
8,O=C(C1CCC(C(=O)N2CCCC2)CC1)N1CCCC1 (stereo not drawn),-2.96%
9,CCOC(=O)c1ccc(N2C(=O)CC(N3CC(C)OC(C)C3)C2=O)cc1 (stereo not drawn),-3.59%
10,Cc1ccc(N2C(=O)c3oc4ccccc4c(=O)c3C2c2cccnc2)nc1 (stereo not drawn),12.4%
11,CCn1c(-c2cc(OC)ccc2OC)csc1=Nc1c(C)n(C)n(-c2ccccc2)c1=O,-1.83%
12,CCCNC(=O)C1CC(=O)N(c2ccc(OCC(=O)Nc3cccc(C)c3C)cc2)C1 (stereo not drawn),10.2%
13,CCCCn1nnnc1NCc1cc(OC)c(OC)c(OC)c1,-0.286%
14,CCC(=O)Nc1ccccc1N1CCN(S(C)(=O)=O)CC1,-0.929%
15,CS(=O)(=O)NCc1ccc(C(=O)NCc2ccccc2)cc1,-4.11%
16,CCOC(=O)C1CCN(C(=O)C2CCN(S(=O)(=O)N3CCCC3)CC2)CC1,-0.132%
17,O=c1c(-c2ccc(F)cc2)nc2cnc(N3CCOCC3)nc2n1-c1ccccc1,-2.6%
18,Cc1cccc(N2CCN(C(c3ccccc3)c3nnnn3CC3CCCO3)CC2)c1C (stereo not drawn),-2.94%
19,c1nnc2c3c4c(sc3ncn12)CCC4,2.4%
20,COc1cc(C2C(C(=O)Nc3ccc(F)cc3)=C(C)Nc3nc(CCCO)nn32)cc(OC)c1OC (stereo not drawn),9.75%
21,COCC(C)NC(=O)c1ccc(Cl)c(Cl)c1 (stereo not drawn),-5.24%

row,Compound,"activity change, negative = inhibition"
1,COc1ccc(S(=O)(=O)N2CCC(C(=O)N3CCc4ccccc4C3)CC2)cc1OC,-5.79%
2,CCCn1c(-c2ccc(F)cc2)nc2c(NC3CCN(Cc4ccccc4)C3)nc(C)nc21 (stereo not drawn),13.7%
3,O=C(Cn1ccc(=O)[nH]c1=O)Nc1ccc(C(=O)O)c(O)c1,-5.4% [at 5.75 µM]
4,COc1ccccc1CNc1ncnc2ccc(-c3c(C)noc3C)cc12,10.9%
5,NC(=S)c1ccc(C(N)=S)o1,-5.48%
6,COC(=O)CNS(=O)(=O)c1ccc(Cc2ccc(S(=O)(=O)NCC(=O)OC)cc2)cc1,11.4%
7,Cc1ccc(C2(c3ccc(C)cc3)NC(=O)N(Cc3c(C)noc3C)C2=O)cc1,-4.23%
8,COc1ccc(-c2nc3cnc(N(C)C)nc3n(Cc3cccs3)c2=O)cc1,-2.8%
9,Cc1noc(C)c1-c1nccc(N2CCOCC2)n1,0.7%
10,CCOC(=O)C1C(=O)C=C(c2ccc(OC)cc2)CC1c1ccco1 (stereo not drawn),-3.67%
11,COc1ccc(-c2noc(COc3ccc(Cl)c(C)c3)n2)cc1,8.41%
12,O=C(NCc1ccccn1)c1cc2ccccc2oc1=O,-3.08%
13,Cc1ccc(S(=O)(=O)N2CCOCC2)cc1C(=O)NCc1ccc(F)cc1,-4.01%
14,CC(=O)Oc1cccc(N2C(=O)CC(Nc3ccc(N4CCOCC4)cc3)C2=O)c1 (stereo not drawn),-7.46%
15,COc1ccc2oc(=O)c(C(=O)O)cc2c1,-3.06%
16,CCOC(=O)c1cc(-c2nnc(-c3cc(OC)c(OC)c(OC)c3)o2)c(C)nc1C,3.14%
17,CC(=O)N1[C@H](C)C=C[C@]1(Cc1ccccc1)C(=O)NCc1ccccn1,13.8%
18,COc1ccc(CCNC(=O)CSc2nc(C)nc3c2oc2ccccc23)cc1OC,-0.64%
19,Cc1cccc(C)c1NC(=O)N1CC=C(n2c(=O)[nH]c3ccccc32)CC1,-0.392%
20,CCS(=O)(=O)N1CCCC(C(=O)NCCCN(C)Cc2ccccc2)C1 (stereo not drawn),-2.63%
21,NCC[Se][Se]CCN,-3% [at 5.75 µM]

row,Compound,"activity change, negative = inhibition"
1,CC(C)(C)C(=O)CCN1C(=O)C2(OCCO2)c2ccccc21,-1.15%
2,COc1ccc(C)c(Cn2c(-c3nonc3N)nc3ccccc32)c1,-2.41%
3,COc1ccccc1-c1nnc(SCC(=O)Nc2cc(C)on2)o1,-4.26%
4,COc1ccc(C(=O)Nc2c(N)nc(SCC(=O)N3CCC(C)CC3)[nH]c2=O)cc1OC,6.59%
5,Cc1ccc(-n2nc(-c3ccco3)cc2C(=O)NCc2cccnc2)cc1,-4.9%
6,COC(=O)c1ccccc1NC(=O)CSc1ccccn1,0.234%
7,CC/C(=N\O)C(C)(C)/[N+]([O-])=C/c1ccc(Br)cc1,-3.57%
8,O=C(CCCn1c(=O)oc2ccccc21)Nc1cccnc1,-2.89%
9,O=C(O)C(=O)Cc1ccc2c(c1)OCO2,-2% [at 5.75 µM]
10,Cc1ccc2cc3cc(C(=O)N4CCCCCC4)oc3nc2c1,-1.31%
11,N#Cc1ccccc1-c1ccc2ncnc(NCc3cccnc3)c2c1,0.3%
12,CCCCc1nc2ccccc2c(NC(=O)CN2CCN(C)CC2)c1CCC,-6.24%
13,O=C(NCC1CCCO1)C(C(=O)c1ccccc1)n1cc(Cl)ccc1=O (stereo not drawn),7.55%
14,COc1cccc2sc(Nc3nc(C)c(C(C)=O)s3)nc12,inactive
15,CC1=CC(=O)C2=C(C)C[C@H](O)[C@@H]3[C@@H](OC(=O)[C@H]3C)[C@H]12,0.4%
16,CC(C)c1ccc(NS(=O)(=O)c2cn(C)c(=O)n(C)c2=O)cc1,9.52%
17,CCOc1ccc(OCC)c(NC(=O)CSc2nnc(Cn3cnc4ccccc43)n2C)c1,-2.84%
18,O=C(O)CSCNC(=O)CC12CC3CC(CC(C3)C1)C2,-1.26%
19,COC(=O)[C@@]1(Cc2ccccc2)[C@H]2c3cc(C(=O)N4CCCC4)n(Cc4ccc(C)o4)c3C[C@H]2CN1C(=O)c1ccccc1,-3.5%
20,CCS(=O)(=O)n1nc(-c2ccccc2)nc1SCc1ccccc1,-2.9%
21,CCn1c(=O)cc(SCC(=O)NCc2ccc3c(c2)OCO3)c2ccccc21,2.33%
